Drawing on PubChem BioAssay (NCATS), this text covers Potency for 13 compounds.

The target of experiment [1] is Tumor susceptibility gene 101 protein (Homo sapiens) (UniProt Q99816). The experiment can be described thus: qHTS Assay for Iinhibitors of HIV-1 Budding by Blocking the Interaction of PTAP/TSG101: Hit Validation (AID 651600). Also: potency is read from the fitted curve at half-maximal effect; nearly all actives have a fitted effect of over 70% in size. The essentials: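 Compounds are added to the Tsg101 binding domain (10 uM final) in pH 7.5 HEPES buffer. FITC-PTAP peptide follows at 50 nM final. After 20 min at r.t., polarized FITC emission is measured.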
Sequence of Tumor susceptibility gene 101 protein (Homo sapiens) (Q99816 whole entry, looked up, the tested form may be a part): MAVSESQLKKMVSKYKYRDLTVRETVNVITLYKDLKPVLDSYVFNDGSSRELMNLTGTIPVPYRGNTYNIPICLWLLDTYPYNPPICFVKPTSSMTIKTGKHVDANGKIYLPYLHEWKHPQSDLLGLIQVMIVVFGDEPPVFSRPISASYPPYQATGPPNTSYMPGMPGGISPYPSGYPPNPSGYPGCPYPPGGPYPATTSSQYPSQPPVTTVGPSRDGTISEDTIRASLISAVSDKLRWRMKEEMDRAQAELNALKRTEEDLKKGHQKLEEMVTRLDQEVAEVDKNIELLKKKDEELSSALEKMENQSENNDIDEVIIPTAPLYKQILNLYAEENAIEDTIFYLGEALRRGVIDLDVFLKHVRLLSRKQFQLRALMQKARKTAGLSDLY
(In qHTS, concentration-response curves come from the screen itself.)

For experiment [2], the target named is Rap guanine nucleotide exchange factor 3 (Homo sapiens) (UniProt O95398). Nature of the experiment: Confirmatory qHTS for antagonist of cAMP-regulated guanine nucleotide exchange factor 3 (EPAC1) (AID 1645880). Also: nearly all actives have a fitted effect of over 55% in size. Also: potency is read from the fitted curve at half-maximal effect. The conditions noted are these: EPAC1 Rap1B-BODIPY-GDP exchange, fluorescence; activity, negative = inhibition: at 115 µM (top of the series). Summed up:
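Released BODIPY-GDP fluoresces less than Rap1-bound BODIPY-GDP; the signal is followed at 480/540 nm at 5-min intervals over 30 min, after 5 min at room temperature. Reactions contain 100 nM EPAC1, 250 nM RAP1B-BODIPY-GDP and 50 uM GDP; results are normalized to ATA and DMSO.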

Experiment [3] has the same target. The experiment can be described thus: Confirmatory qHTS for agonist of cAMP-regulated guanine nucleotide exchange factor 3 (EPAC1) (AID 1645881).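 Also: EPAC1 catalysed release of BODIPY-GDP from Rap1B seen as fluorescence loss; nearly all actives have a fitted effect of over 75% in size.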
Experiment [4] deals with Rap guanine nucleotide exchange factor 4 (Homo sapiens) (UniProt Q8WZA2). The experiment can be described thus: Confirmatory qHTS for antagonist of cAMP-regulated guanine nucleotide exchange factor 4 (EPAC2) (AID 1645885). Also: nearly all actives have a fitted effect of over 25% in size. Also: potency is read from the fitted curve at half-maximal effect.
Sequence of Rap guanine nucleotide exchange factor 4 (Homo sapiens) (Q8WZA2 whole entry, looked up): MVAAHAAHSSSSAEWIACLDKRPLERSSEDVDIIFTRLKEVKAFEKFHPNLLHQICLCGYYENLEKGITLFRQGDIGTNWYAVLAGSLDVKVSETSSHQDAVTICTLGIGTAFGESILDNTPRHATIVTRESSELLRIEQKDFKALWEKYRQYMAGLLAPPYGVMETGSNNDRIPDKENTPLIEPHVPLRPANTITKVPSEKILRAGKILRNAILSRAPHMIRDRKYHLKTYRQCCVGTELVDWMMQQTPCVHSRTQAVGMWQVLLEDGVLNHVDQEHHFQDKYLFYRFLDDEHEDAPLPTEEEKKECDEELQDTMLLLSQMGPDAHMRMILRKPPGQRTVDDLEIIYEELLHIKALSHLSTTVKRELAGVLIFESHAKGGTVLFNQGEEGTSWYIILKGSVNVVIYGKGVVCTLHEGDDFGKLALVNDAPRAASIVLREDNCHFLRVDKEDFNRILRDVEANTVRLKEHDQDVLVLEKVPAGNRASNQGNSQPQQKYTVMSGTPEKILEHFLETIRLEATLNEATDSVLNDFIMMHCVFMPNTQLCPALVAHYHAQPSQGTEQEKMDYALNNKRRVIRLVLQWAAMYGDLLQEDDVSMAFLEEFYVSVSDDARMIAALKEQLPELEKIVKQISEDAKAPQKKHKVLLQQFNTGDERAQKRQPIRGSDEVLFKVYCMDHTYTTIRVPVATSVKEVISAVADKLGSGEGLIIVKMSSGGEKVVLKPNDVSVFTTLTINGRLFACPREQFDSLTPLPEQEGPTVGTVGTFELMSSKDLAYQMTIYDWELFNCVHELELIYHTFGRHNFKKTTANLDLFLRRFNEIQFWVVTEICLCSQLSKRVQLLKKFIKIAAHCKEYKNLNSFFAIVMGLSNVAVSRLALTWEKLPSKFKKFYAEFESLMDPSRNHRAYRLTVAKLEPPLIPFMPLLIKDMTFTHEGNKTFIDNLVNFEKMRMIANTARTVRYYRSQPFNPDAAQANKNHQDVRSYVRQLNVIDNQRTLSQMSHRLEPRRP
Experiment [5] concerns the target Rap guanine nucleotide exchange factor 3 (Homo sapiens) (UniProt O95398). Nature of the experiment: Counterscreen qHTS for antagonist of cAMP-regulated guanine nucleotide exchange factor 3 (EPAC1) (AID 1645888). Summed up: (§1)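 Measured: fluorescence of BODIPY-GDP bound to Rap1B, which falls as exchange proceeds. Conditions include 50 uM competing GDP, 5 and 30 min reads, and a later cAMP challenge for antagonist detection.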
In general terms: The purpose of a counterscreen is to sort out artefacts and off-target activity.

For experiment [6] the target is unchanged. The experiment can be described thus: Counterscreen qHTS for agonist of cAMP-regulated guanine nucleotide exchange factor 3 (EPAC1) (AID 1645889). Also: nearly all actives have a fitted effect of over 40% in size. Also: potency is read from the fitted curve at half-maximal effect. Summed up: as §1
Experiment [7] has as its target Tyrosyl-DNA phosphodiesterase 1 (Homo sapiens) (UniProt Q9NUW8). The experiment can be described thus: Confirmation Assay for Inhibitors of Tyrosyl-DNA Phosphodiesterase (TDP1) (AID 489007). Also: potency is read from the fitted curve at half-maximal effect; nearly all actives have a fitted effect of over 40% in size. The conditions noted are these: recombinant human TDP1 enzymatic activity, dose-response. Summed up:
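Compounds are preincubated 15 min at room temperature with 1 nM recombinant human Tdp1. The reaction starts on adding 15 nM FITC-phosphotyrosine DNA substrate, runs 5 min, and is detected by AlphaScreen beads after 10 min.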

Results filed as inconclusive are left out. Values without a mark were called inactive. The source made the active and inactive calls. Calls follow the shape of the dose curve; as a rule, active = well fitted curve in the direction sought with a large enough effect; inconclusive = small, poorly fitted or top-dose-only effect, or another doubt; inactive = no such curve, though single readings can be large; an effect the other way counts as inactive or inconclusive.

Sequence of Rap guanine nucleotide exchange factor 3 (Homo sapiens) (O95398 whole entry, looked up): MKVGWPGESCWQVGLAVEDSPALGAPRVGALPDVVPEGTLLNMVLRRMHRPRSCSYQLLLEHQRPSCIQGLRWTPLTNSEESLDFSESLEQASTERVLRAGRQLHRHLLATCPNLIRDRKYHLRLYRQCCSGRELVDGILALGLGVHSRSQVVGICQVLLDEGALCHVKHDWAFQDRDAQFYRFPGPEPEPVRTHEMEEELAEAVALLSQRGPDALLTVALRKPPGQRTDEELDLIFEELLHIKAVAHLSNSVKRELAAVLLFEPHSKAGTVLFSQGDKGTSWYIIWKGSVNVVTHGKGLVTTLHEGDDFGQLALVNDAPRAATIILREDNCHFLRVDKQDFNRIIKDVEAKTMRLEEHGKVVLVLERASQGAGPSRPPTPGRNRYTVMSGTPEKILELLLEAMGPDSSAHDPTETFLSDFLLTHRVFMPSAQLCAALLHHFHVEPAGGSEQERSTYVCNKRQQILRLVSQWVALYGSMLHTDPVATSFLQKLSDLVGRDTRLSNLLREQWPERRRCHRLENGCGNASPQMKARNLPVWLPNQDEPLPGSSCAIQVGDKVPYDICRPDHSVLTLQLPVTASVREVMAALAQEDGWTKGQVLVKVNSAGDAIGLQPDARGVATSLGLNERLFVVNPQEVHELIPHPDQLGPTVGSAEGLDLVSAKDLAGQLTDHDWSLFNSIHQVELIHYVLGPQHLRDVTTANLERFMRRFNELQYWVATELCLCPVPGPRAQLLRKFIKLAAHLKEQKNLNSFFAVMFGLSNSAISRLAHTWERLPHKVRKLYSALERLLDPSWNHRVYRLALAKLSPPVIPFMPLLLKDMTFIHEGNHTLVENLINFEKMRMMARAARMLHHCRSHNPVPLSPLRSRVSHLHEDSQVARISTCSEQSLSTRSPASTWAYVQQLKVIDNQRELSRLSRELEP
Sequence of Tyrosyl-DNA phosphodiesterase 1 (Homo sapiens) (Q9NUW8 whole entry, looked up): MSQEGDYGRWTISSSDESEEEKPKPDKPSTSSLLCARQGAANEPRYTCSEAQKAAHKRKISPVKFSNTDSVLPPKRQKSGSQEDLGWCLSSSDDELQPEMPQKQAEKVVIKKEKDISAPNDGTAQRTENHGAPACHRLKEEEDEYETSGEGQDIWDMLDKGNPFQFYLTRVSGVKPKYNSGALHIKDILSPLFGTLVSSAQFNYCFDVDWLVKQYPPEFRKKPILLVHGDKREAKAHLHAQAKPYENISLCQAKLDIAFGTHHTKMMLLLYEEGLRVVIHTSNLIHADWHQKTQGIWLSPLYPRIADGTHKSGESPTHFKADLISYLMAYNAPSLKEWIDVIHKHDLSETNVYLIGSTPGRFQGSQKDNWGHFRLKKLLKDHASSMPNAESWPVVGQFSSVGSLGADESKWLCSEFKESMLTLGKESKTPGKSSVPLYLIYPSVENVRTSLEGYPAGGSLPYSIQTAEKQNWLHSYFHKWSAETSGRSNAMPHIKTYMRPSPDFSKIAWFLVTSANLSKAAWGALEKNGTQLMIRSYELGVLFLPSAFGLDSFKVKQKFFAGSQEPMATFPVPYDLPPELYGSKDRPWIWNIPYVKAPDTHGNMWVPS

Consider `COc1ccc2ccccc2c1C(O)c1nccn1C` (stereo unspecified), for which the Potency in experiment [1] was 8.19 µM (active). The Potency entry in experiment [2], in experiment [3], in experiment [4] and in experiment [5] was “inactive” each time.

`COc1ccc2c(Cl)c(C(=O)N/N=C3\CCCC(=O)C3)sc2c1`: the Potency result in experiment [2], in experiment [3] and in experiment [5] was “inactive” throughout. For the same compound, the results for the Potency in experiment [4] and in experiment [6] were 30.1 µM (active) and 39.8 µM (active), respectively.

On to `COC(=O)NCc1c(C)nn(-c2ccccc2)c1-n1cccc1`, for which the Potency entry in experiment [2], in experiment [3], in experiment [4], in experiment [5] and in experiment [6] was “inactive” in each case.

For `CC(C)COc1ccc(C(=O)Nc2cc(-c3ccccc3)no2)cc1`, the Potency result in experiment [2], in experiment [3], in experiment [4], in experiment [5] and in experiment [6] was “inactive” each time.

In the case of `COC(=O)c1c(SC)nc2ccccc2c1OCc1ccccc1Cl`, the Potency entry in experiment [2], in experiment [3], in experiment [4], in experiment [5] and in experiment [6] was “inactive” in each case.

With `CN(Cc1ccccc1)c1nc(-c2ccc(F)cc2)cc(C(F)(F)F)n1`, the figures for the Potency in experiment [7] and in experiment [4] were 28.2 µM (active) and 0.0849 µM (active), respectively. Besides, the Potency entry in experiment [2], in experiment [3], in experiment [5] and in experiment [6] was “inactive” throughout.

In the case of `CCOc1ccc(-c2cccc(NC(=O)c3ccco3)c2)nn1`, the Potency entry in experiment [2], in experiment [3], in experiment [5] and in experiment [6] was “inactive” throughout. Besides, the Potency in experiment [4] was 84.9 µM (active).

On to `CCOC(=O)c1cc2c(=O)n3ccccc3nc2n(C(C)C)c1=NC(=O)c1cc2ccccc2o1`, for which the Potency in experiment [2] is 75.7 µM (active). Also, the Potency entry in experiment [3], in experiment [4], in experiment [5] and in experiment [6] was “inactive” throughout.

Turning to `Nc1ccc2c(O)cc(S(=O)(=O)O)cc2c1`, in experiment [2], the Potency was 4.26 µM (active). Also, the Potency entry in experiment [3], in experiment [4], in experiment [5] and in experiment [6] was “inactive” throughout.

With `CCN(CC(=O)NCc1cccs1)C(=O)c1ccc(S(=O)(=O)Nc2ccccc2)cc1`, the Potency result in experiment [2], in experiment [3], in experiment [4], in experiment [5] and in experiment [6] was “inactive” each time.

As for `Oc1[nH]c2ccccc2c1N=Nc1ccccc1F`, the Potency result in experiment [2], in experiment [3], in experiment [4] and in experiment [5] was “inactive” in each case. Also, the Potency in experiment [6] was 11.2 µM (active).

Turning to `N#CC1=C2N=C(N)c3c(sc4c3CCCCC4)N2C2=C(C(=O)CCC2)C1c1ccccc1` (stereo unspecified), the Potency result in experiment [2], in experiment [3], in experiment [4], in experiment [5] and in experiment [6] was “inactive” throughout.

As for `COC(=O)c1cc2sccc2n1Cc1ccccc1`, the Potency entry in experiment [2], in experiment [3], in experiment [4] and in experiment [5] was “inactive” in each case. In addition, the Potency in experiment [6] was 44.7 µM (active).
